Inconclusive results are not listed. Active and inactive are the calls of the source. Unless noted, calls come from the whole dose curve; as a rule, active = well fitted curve in the direction sought with a large enough effect in the repeat runs; inconclusive = weak or mixed curves; inactive = no such curve, though single readings can be large; an effect the other way counts as inactive or inconclusive.
Experiments:
[1] = biological target: Estrogen receptor beta (Homo sapiens) (UniProt Q92731); assay: qHTS assay to identify small molecule agonists of the estrogen receptor beta (ER-beta) signaling pathway (AID 1259377; active = well fitted activation curve with a large enough effect in the signal ratio in the repeat runs, not every such curve was filed as active; the % refers to the signal ratio)
Method in brief: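 Reporter cells (HEK293T, ER-beta-UAS-bla) receive compounds or DMSO after a 6 hr pre-incubation. They then incubate 16 hr at 37C/5% CO2, and fluorescence from LiveBLAzer B/G substrate is measured after 2 hours at room temperature.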

[2] = biological target: Estrogen receptor beta (Homo sapiens) (UniProt Q92731); assay: qHTS assay to identify small molecule antagonists of the estrogen receptor beta (ER-beta) signaling pathway (AID 1259378; active = well fitted inhibition curve with a large enough effect in the signal ratio in the repeat runs, not every such curve was filed as active; the % refers to the signal ratio)
Method in brief: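 ER-beta-UAS-bla HEK293T cells in 2% charcoal-stripped FBS medium treated with compound plus 1nM final 17-beta-estradiol for 16 hr at 37C. Beta-lactamase reporter read by FRET substrate fluorescence after 2 hours at room temperature.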

[3] = qHTS assay to identify small molecule agonists of the estrogen receptor beta (ER-beta) signaling pathway - cell viability counter screen (AID 1259380); note: nearly all actives have a fitted effect of over 30% in size
Method in brief: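 Measured: luminescence from CellTiter-Glo after 30 min at room temperature, added to wells already read for the LiveBLAzer FRET reporter (2 hr substrate); ER-beta-UAS-bla HEK293T cells had 16 hr compound treatment at 37C, 5% CO2.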

[4] = biological target: Androgen receptor (Homo sapiens) (UniProt P10275); assay: qHTS assay to identify small molecule agonists of the androgen receptor (AR) signaling pathway in the presence of an antagonist (AID 1259381; calls by dose curve; note: nearly all actives have a fitted effect of over 15% in size)
Method in brief: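 Luminescent ONE-Glo read, 30min at room temperature, follows 16hr compound exposure (15 concentrations) of MDA-kb2 cells at 37C, 0% CO2, with nilutamide added at 3.0uM final.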

[5] = qHTS assay to identify small molecule antagonists of the estrogen receptor beta (ER-beta) signaling pathway - cell viability counter screen (AID 1259382); note: series mostly up to about 92 µM; nearly all actives have a fitted effect of over 55% in size
Method in brief: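 Readout: luminescence, CellTiter-Glo, same wells as bla assay. System: ER-beta-UAS-bla GripTite HEK293T, 2% charcoal-stripped FBS. Exposure: compounds plus 1nM 17-beta-estradiol, 16 hr, 37C.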

[6] = biological target: Estrogen receptor (Homo sapiens) (UniProt P03372); assay: qHTS assay to identify small molecule agonists of the estrogen receptor alpha (ER-alpha) signaling pathway in the presence of an antagonist (AID 1259383; calls by dose curve; note: top concentration of the series differs between compounds; nearly all actives have a fitted effect of over 15% in size)
Method in brief: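 Quantitative HTS confirmation: compounds titrated at 15 concentrations onto estrogen-deprived VM7Luc4E2 cells carrying a four-ERE luciferase construct, with ICI-182,780 present at 10.0nM final. Signal is luminescence after 22hr exposure.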

[7] = qHTS assay to identify small molecule agonists or antagonists of the thyroid stimulating hormone receptor (TSHR) signaling pathway - wild type cell line counter screen (AID 1259384; calls by dose curve)
Method in brief: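 Wild-type Hek293 cells, 800/well, 18 h at 37C, then compound with Ro20-1724 for 30 min RT. cAMP by HTRF (cAMP-d2/anti-cAMP cryptate), 1 h RT, fluorescence read. 15 concentrations, triplicates.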

[8] = biological target: Thyrotropin receptor (Homo sapiens) (UniProt P16473); assay: qHTS assay to identify small molecule antagonists of the thyroid stimulating hormone receptor (TSHR) signaling pathway (AID 1259385; calls by dose curve; note: nearly all actives have a fitted effect of over 20% in size)
Method in brief: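 TSHR-HEK293 cells (800/well) plated 18 h, then compounds with Ro20-1724 and TSH at 1.5 ng/mL final, 30 min at room temperature. cAMP quantified by HTRF (cAMP-d2/anti-cAMP-cryptate, 1 h); 15 concentrations in triplicate.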

[9] = qHTS assay to identify small molecule agonists of the estrogen receptor alpha (ER-alpha) signaling pathway in the presence of an antagonist - cell viability counter screen (AID 1259386);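 note: series mostly up to about 92 µM; cells exposed to compounds for 22 h at 37 °C before the viability read; nearly all actives have a fitted effect of over 30% in size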
Method in brief: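 The test measures whether compounds kill ER-alpha reporter cells (VM7Luc4E2) under antagonist co-treatment (ICI-182,780, 10.0nM). Fluorescence from CellTiter-Fluor is read after a 22hr exposure.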

[10] = biological target: Progesterone receptor (Homo sapiens) (UniProt P06401); assay: qHTS assay to identify small molecule agonists of the progesterone receptor (PR) signaling pathway (AID 1346784; calls by dose curve; note: nearly all actives have a fitted effect of over 30% in size)
Method in brief: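 Reporter assay, GripTite PR-UAS-bla HEK 293T cells: 16 hr exposure to DMSO-dissolved compounds at 37C, 5% CO2, in steroid-depleted (2% charcoal-stripped FBS) medium; beta-lactamase measured by FRET fluorescence.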

[11] = biological target: Progesterone receptor (Homo sapiens) (UniProt P06401); assay: qHTS assay to identify small molecule antagonists of the progesterone receptor (PR) signaling pathway (AID 1346795; active = well fitted inhibition curve with a large enough effect in the signal ratio in the repeat runs, not every such curve was filed as active; the % refers to the signal ratio)
Method in brief: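 Stimulus R5020 at 1 nM final; cells HEK293T PR-UAS-bla; medium with 2% charcoal-stripped FBS; compound exposure 16 hr at 37C, 5% CO2; detection by FRET beta-lactamase substrate, 2 hr, room temperature.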

[12] = qHTS assay to identify small molecule antagonists of the progesterone receptor (PR) signaling pathway - cell viability counter screen (AID 1346798); note: series mostly up to about 92 µM; nearly all actives have a fitted effect of over 50% in size
Method in brief: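 In the same plates used for the beta-lactamase readout, cell viability of compound- and R5020-treated PR-UAS-bla HEK293T cells (16 hr, 37C) was assessed by CellTiter-Glo luminescence.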

[13] = qHTS assay to identify small molecule agonists of the progesterone receptor (PR) signaling pathway - cell viability counter screen (AID 1346799; calls by dose curve; note: nearly all actives have a fitted effect of over 45% in size)
Method in brief: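 Multiplexed viability read: CellTiter-Glo luminescence, 30 min RT, following LiveBLAzer FRET measurement on PR-UAS-bla HEK293T cells exposed to compounds 16 hr.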

[14] = qHTS assay to identify small molecule agonists of the TGF-beta/Smad signaling pathway - cell viability counter screen (AID 1346829); note: top concentration of the series differs between compounds; nearly all actives have a fitted effect of over 45% in size
Method in brief: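 Compound-treated SBE-bla HEK 293T cells (5 hr, 37 C) were assessed for viability with CellTiter-Glo in parallel with the reporter read.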

[15] = biological target: Thyrotropin-releasing hormone receptor (Homo sapiens) (UniProt P34981); assay: qHTS assay to identify small molecule antagonists of the thyrotropin-releasing hormone receptor (TRHR) signaling pathway (AID 1346877; active = well fitted inhibition curve with a large enough effect in the repeat runs, not every such curve was filed as active; note: series mostly up to about 51 µM)
Method in brief: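 Overnight-plated (18 h, 37 °C) HEK293 cells expressing TRHR were dye-loaded 2 h, treated with compound, then stimulated with TRH at 1 nM final. Fluorescence intensity was captured every second for 3 min.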

[16] = biological target: Thyrotropin-releasing hormone receptor (Homo sapiens) (UniProt P34981); assay: qHTS assay to identify small molecule agonists of the thyrotropin-releasing hormone receptor (TRHR) signaling pathway (AID 1346891; calls by dose curve; note: series mostly up to about 58 µM)
Method in brief: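 Readout was intracellular calcium fluorescence in TRHR-Hek293 cells. Cells were incubated 18 h, dye-loaded 2 h at 37 °C, and treated with compound in agonist mode.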

[17] = Human pregnane X receptor (PXR) small molecule agonists, qHTS cell viability counter screen (AID 1346977); note: nearly all actives have a fitted effect of over 50% in size
Method in brief: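 In each well, the PXR reporter HepG2 line was checked for viability: CellTiter-Fluor reagent added 23hr post-dosing, fluorescence read after 1hr incubation at 37C.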

[18] = qHTS assay to identify small molecule agonists of the androgen receptor (AR) signaling pathway in the presence of an antagonist - cell viability counter screen (AID 1259379);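 note: MDA-kb2 human breast cancer cells carrying an MMTV luciferase reporter; series mostly up to about 92 µM; nearly all actives have a fitted effect of over 25% in size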
Method in brief: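 MDA-kb2 viability measured by CellTiter-Fluor fluorescence in the same wells as the luciferase signal; nilutamide 3.0uM final; 15-point compound titration; 16 hr at 37C.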

[19] = qHTS assay to identify small molecule antagonists of the TGF-beta/Smad signaling pathway - cell viability counter screen (AID 1346824); note: nearly all actives have a fitted effect of over 50% in size
Method in brief: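 SBE-bla HEK 293T cells, incubated overnight, then compound plus 0.25 ng/mL TGF-beta1 (stock added) for 5 hr at 37 C. Viability was read in the same wells by CellTiter-Glo luminescence after 30 min at room temperature.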

[20] = qHTS assay to identify small molecule agonists of the TGF-beta/Smad signaling pathway (AID 1346859; active = well fitted activation curve with a large enough effect in the signal ratio in the repeat runs, not every such curve was filed as active; the % refers to the signal ratio; note: series mostly up to about 77 µM)
Method in brief: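 Screening used HEK 293T SBE-bla cells at 4,000/well. Test agents: 5 hr, 37 C. Detection: FRET substrate, 2 hr RT, then excitation 405 nm with emissions at 460 and 530 nm.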

Measured: Potency

Estrogen receptor beta (Homo sapiens), sequence (Q92731 whole entry, looked up): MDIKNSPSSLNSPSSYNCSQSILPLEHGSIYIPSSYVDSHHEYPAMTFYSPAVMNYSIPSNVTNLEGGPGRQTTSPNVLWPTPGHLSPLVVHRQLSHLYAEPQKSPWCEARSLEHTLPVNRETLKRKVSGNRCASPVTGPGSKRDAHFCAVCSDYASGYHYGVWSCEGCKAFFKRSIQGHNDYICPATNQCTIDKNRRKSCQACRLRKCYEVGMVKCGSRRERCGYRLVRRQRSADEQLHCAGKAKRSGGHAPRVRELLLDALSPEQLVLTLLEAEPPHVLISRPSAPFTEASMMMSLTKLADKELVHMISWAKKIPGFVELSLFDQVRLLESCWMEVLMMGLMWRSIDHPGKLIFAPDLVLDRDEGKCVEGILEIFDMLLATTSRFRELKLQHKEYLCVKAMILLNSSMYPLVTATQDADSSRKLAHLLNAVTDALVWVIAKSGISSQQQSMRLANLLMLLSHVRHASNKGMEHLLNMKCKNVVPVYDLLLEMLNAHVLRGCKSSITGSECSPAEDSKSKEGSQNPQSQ
Estrogen receptor (Homo sapiens), sequence (P03372 whole entry, looked up): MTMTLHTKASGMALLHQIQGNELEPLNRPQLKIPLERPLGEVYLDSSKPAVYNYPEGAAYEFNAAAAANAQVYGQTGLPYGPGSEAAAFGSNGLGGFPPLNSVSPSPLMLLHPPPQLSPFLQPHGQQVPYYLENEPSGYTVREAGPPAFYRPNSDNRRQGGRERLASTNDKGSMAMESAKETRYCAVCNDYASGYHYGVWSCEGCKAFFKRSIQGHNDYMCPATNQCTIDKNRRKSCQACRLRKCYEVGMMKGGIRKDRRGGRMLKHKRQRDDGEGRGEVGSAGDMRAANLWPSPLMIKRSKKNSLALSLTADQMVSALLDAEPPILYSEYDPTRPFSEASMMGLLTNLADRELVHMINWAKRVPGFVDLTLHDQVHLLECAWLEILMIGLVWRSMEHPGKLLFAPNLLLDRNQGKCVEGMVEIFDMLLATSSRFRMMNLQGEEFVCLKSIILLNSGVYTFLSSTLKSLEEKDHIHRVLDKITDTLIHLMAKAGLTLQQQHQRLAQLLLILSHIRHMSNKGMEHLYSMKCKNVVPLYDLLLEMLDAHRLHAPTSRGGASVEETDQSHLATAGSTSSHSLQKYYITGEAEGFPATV
Progesterone receptor (Homo sapiens), sequence (P06401 whole entry, looked up): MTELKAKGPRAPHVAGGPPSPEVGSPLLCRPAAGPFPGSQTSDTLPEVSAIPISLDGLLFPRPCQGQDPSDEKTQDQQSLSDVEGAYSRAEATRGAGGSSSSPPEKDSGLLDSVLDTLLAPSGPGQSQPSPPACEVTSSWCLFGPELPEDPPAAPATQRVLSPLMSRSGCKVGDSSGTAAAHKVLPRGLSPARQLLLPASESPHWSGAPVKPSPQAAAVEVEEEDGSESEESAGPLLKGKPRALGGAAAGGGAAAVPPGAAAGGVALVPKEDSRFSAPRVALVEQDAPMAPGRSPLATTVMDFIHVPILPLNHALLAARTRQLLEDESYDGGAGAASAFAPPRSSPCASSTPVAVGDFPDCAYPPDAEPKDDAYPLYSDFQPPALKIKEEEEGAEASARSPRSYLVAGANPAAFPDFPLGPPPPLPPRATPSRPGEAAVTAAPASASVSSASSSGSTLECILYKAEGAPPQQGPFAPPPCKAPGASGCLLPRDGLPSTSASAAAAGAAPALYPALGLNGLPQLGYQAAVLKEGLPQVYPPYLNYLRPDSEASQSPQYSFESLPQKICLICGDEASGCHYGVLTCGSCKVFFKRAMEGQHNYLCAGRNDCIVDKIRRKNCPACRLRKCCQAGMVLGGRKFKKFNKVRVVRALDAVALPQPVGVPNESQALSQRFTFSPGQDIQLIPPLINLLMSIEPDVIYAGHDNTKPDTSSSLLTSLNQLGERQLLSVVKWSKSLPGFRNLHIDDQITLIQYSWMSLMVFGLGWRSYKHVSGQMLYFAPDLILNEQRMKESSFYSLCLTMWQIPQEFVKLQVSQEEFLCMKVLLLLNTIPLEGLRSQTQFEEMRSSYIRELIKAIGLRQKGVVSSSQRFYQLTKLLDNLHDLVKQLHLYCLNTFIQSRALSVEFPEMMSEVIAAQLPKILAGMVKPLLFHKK
Androgen receptor (Homo sapiens), sequence (P10275 whole entry, looked up): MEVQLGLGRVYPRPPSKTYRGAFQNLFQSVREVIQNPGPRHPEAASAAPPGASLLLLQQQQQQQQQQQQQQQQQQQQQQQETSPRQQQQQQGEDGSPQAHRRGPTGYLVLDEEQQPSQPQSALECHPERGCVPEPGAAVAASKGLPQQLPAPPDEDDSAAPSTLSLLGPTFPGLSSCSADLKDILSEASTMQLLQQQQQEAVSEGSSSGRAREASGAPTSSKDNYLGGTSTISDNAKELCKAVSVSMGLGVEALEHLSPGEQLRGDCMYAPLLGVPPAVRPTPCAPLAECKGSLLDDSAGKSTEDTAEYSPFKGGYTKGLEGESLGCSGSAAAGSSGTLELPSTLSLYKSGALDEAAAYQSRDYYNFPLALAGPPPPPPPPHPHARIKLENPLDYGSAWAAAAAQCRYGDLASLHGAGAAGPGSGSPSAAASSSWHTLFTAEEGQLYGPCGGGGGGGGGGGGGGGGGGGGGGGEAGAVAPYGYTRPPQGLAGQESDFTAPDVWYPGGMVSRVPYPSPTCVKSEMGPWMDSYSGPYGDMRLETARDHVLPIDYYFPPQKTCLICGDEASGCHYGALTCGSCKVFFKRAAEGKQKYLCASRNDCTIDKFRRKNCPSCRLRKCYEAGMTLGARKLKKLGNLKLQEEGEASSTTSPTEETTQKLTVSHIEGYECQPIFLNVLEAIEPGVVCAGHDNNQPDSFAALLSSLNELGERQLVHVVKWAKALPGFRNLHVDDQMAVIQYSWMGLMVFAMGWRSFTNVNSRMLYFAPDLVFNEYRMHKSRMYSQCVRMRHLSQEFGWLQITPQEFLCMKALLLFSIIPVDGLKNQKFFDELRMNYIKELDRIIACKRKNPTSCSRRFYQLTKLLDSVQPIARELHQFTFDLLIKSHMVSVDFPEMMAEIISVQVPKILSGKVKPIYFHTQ
Thyrotropin-releasing hormone receptor (Homo sapiens), sequence (P34981 whole entry, looked up): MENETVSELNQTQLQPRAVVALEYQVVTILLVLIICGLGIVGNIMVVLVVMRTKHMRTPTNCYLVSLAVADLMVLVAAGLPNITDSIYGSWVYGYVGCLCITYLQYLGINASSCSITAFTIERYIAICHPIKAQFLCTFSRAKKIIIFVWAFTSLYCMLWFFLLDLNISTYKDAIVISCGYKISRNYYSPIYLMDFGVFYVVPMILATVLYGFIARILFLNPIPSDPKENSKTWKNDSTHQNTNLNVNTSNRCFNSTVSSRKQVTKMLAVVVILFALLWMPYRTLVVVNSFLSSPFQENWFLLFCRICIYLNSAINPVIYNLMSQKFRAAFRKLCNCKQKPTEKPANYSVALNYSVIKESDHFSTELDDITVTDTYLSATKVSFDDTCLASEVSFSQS
Thyrotropin receptor (Homo sapiens), sequence (P16473 whole entry, looked up): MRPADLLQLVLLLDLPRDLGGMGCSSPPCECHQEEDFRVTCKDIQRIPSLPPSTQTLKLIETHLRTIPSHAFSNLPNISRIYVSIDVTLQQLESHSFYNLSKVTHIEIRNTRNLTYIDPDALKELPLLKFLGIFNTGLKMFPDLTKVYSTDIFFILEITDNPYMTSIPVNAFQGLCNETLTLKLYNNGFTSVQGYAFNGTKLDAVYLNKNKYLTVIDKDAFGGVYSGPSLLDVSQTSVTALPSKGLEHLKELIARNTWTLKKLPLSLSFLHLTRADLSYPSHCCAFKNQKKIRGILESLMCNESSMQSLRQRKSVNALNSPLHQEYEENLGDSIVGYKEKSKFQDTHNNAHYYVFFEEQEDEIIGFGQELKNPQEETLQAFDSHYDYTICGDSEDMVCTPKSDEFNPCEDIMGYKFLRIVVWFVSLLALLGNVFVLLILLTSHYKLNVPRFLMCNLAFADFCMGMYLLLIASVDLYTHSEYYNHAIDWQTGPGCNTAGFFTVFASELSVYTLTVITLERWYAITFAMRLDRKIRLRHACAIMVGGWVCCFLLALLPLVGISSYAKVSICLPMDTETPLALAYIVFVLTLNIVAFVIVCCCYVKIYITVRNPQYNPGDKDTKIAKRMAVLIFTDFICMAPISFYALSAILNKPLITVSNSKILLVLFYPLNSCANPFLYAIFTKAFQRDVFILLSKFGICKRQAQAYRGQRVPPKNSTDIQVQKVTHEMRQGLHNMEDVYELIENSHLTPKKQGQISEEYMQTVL

COP(=S)(OC)Oc1cc(Cl)c(Cl)cc1Cl
inactive: [1] | [2] | [3] | [4] | [5] | [6] | [7] | [8] | [9] | [10] | [11] | [12] | [13] | [14] | [15] | [16] | [17]

OCC(O)CO
inactive: [1] | [2] | [18] | [3] | [5] | [6] | [7] | [8] | [9] | [10] | [11] | [12] | [19] | [14] | [15] | [16] | [17]

C=C(C)C(=O)OCC1CO1 (stereo unspecified)
inactive: [1] | [2] | [18] | [3] | [6] | [7] | [8] | [9] | [10] | [11] | [12] | [13] | [19] | [14] | [20] | [15] | [16] | [17]

CCCCCCCCOC(=O)c1ccccc1C(=O)OCCCCCCCC
inactive: [1] | [2] | [18] | [3] | [4] | [5] | [6] | [7] | [8] | [9] | [10] | [11] | [12] | [13] | [14] | [15] | [16] | [17]

O=[N+]([O-])c1cccc2ccccc12
inactive: [1] | [2] | [3] | [5] | [6] | [7] | [8] | [9] | [10] | [11] | [12] | [19] | [14] | [15] | [16] | [17]

CCN(N=O)C(N)=O
inactive: [1] | [2] | [18] | [3] | [6] | [7] | [8] | [9] | [10] | [11] | [12] | [13] | [19] | [14] | [20] | [15] | [16] | [17]

Nn1cnnc1
inactive: [1] | [2] | [18] | [3] | [5] | [6] | [7] | [8] | [9] | [10] | [11] | [12] | [14] | [20] | [15] | [16] | [17]
